SMILES strings stand for the structures. The campaign covered roughly 7,900 compounds. About 400 (5.1%) showed an effect of 50% or more. What follows is part of a selection rich in strong results, with near analogues and random picks from the rest.

Parkinson's disease protein 7 (PARK7/DJ1), sequence (Q99497 whole entry, looked up, the tested form may be a part): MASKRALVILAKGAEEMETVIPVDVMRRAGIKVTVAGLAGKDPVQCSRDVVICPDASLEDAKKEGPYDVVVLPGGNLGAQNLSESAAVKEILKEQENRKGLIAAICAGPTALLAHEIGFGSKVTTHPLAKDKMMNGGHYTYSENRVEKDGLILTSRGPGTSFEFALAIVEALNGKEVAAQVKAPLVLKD

The test has as its target Parkinson's disease protein 7 (PARK7/DJ1) (human, UniProt Q99497). The test can be described thus: primary screen, percent inhibition; read as competition with a fluorescent probe by fluorescence polarization; higher = more effect of the substance. Particulars: 100 µM. A digest of the protocol:
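Fluorescence-polarization probe displacement (JYQ-107, 20 nM final, 2 h) after 2 h preincubation of PARK7 (0.2 μM final) with each fragment at 100 μM final. Read-out ex/em 480/520 nm; remaining activity derived from FP signal loss relative to reference controls.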
For `C=CC(=O)NC(c1ccco1)C(C)(C)C` (stereo not drawn), the Inhibition % came to 7.05%.

Compound `O=C(CCl)Nc1ccc2c(c1)OC1(CCCC1)O2` gave an Inhibition % of 78.4%.

Take `C=CC(=O)N1CC23CCCCC2(COC3)C1` (stereo not drawn): the Inhibition % amounted to 8.4%.

For `Cc1nnc(S)c(C#N)c1C`, the Inhibition % is 53.3%.

For the compound `C=CC(=O)N1CCC2COCC2C1` (stereo not drawn), the Inhibition % came out at 6.41%.

Compound `COc1cc(C)c(C)cc1S(=O)(=O)n1cnc(C)c1` registered an Inhibition % of 6.69%.

The compound `C=CC(=O)Nc1ccc(=O)n(C)c1` came in with an Inhibition % of 54.1%.

`CC1(C)OB(c2cccc3c2CCO3)OC1(C)C` gave an Inhibition % of 9.99%.

The compound `Cc1noc(C)c1CCn1ccnc1C#N` gave an Inhibition % of 0.0226%.

Regarding `O=c1[nH]c(=O)n(C2CC2)c2nc(C3CC3)nc(S)c12`, the Inhibition % amounted to 3.15%.

In turn, `C=CC(=O)N1c2cc(OC)ccc2NC(=O)C1C` (stereo not drawn) registered an Inhibition % of 9.84%.

Compound `NC(=O)c1ccc(NC(=O)CCl)cc1` gave an Inhibition % of 35.3%.

Turning to `C=CC(=O)NC(C)(C)c1cnn(C)c1`, the Inhibition % worked out at 3.17%.

`C=CC(=O)Nc1ccc2c(cnn2C(F)F)c1` displayed an Inhibition % of 6.45%.

`CCOc1cc(C)c(C(C)C)cc1S(=O)(=O)n1ccnc1` returned an Inhibition % of 6.3%.

The compound `O=C(CCl)NC(=O)c1ccco1` displayed an Inhibition % of 22.8%.

As to `O=c1[nH]c(-c2ccc(S(=O)(=O)F)cc2)nc2ccccc12`, the Inhibition % was 13%.

As for `CN(C)c1ccc(CNC(=O)n2ccnc2)cc1`, the Inhibition % stood at 97%.

The compound `Cl.O=C(CCl)c1csc(N2CCCCC2)n1` had an Inhibition % of 2.02%.

Regarding `C=CC(=O)NCCCC(=O)N1CCc2sccc2C1`, the Inhibition % is 10.7%.

In turn, `CCOc1ccc(S(=O)(=O)n2nc(C)cc2C)cc1` had an Inhibition % of 3.86%.

Compound `CC(=O)N(C)Cc1ccc(C(=O)CCl)cc1` displayed an Inhibition % of 79.8%.

Turning to `O=C(CCl)NC1CCOCC1`, the Inhibition % is listed as 10.5%.

As for `Cl.ClCCn1cc(-c2ccccc2)cn1`, the Inhibition % stood at 6.06%.

For the compound `Cn1c(SC2CCOC2=O)nnc1-c1ccccc1` (stereo not drawn), the Inhibition % was found to be 12.6%.

Regarding `CCN(CC)C(=O)c1ccc(NC(=O)CCl)cc1`, the Inhibition % is 43.2%.

For the compound `Cc1cc(NS(=O)(=O)C=Cc2ccccc2)ccn1`, the Inhibition % worked out at 29.4%.

`Cc1ccc(C)c(S(=O)(=O)n2nc(C)cc2C)c1` had an Inhibition % of 1.62%.

`Cn1cc(NC(=O)CN2CCSC2=O)cn1`: the Inhibition % is on record as 71.6%.

For the compound `C=CC(=O)Nc1cc(C(F)(F)F)n[nH]1`, the Inhibition % was found to be 9.56%.

As for `CC(=O)NCc1ccc(S(=O)(=O)NC(=O)CCl)cc1`, the Inhibition % is reported as 3.06%.

On to `CC(=O)Nc1ccc(NC(=O)CCl)cc1`, for which the Inhibition % amounted to 4.19%.

For `Cc1cc(NC(=O)CCl)ccc1Br`, the Inhibition % is recorded as 32.6%.

The compound `Cc1nc2ccccc2nc1SC1CCOC1=O` (stereo not drawn) returned an Inhibition % of 70.3%.

On to `COC(=O)c1c(NC(=O)CCl)sc(C)c1C`, for which the Inhibition % turned out to be 10.8%.

Turning to `Cc1cccc(OCC(=O)Nc2ccc(S(=O)(=O)F)cc2)c1`, the Inhibition % is 9.17%.

The record behind these values is publication PMC9574860, “Chemical Toolkit for PARK7: Potent, Selective, and High-Throughput” (Journal of Medicinal Chemistry, 2022).
